From ChEMBL document CHEMBL3988442, “University of Dundee, Small-Polar-MMV Screening Library” (2021)
“And” between values parts separate entries of the source, which are not always exact repeats. Equal entries are not always repeated. The whole screen tested about 34,000 compounds, of which about 290 (0.85%) showed an effect of 50% or more. Only a selection was taken, and strong results are over-represented in it overall.

System: Plasmodium falciparum
Experiment: Plasmodium falciparum sporozoite viability assay
Assay type: functional, organism-based
Parameters: scale not given: in the data most compounds retested in dose-response had high values

| Compound | Percent Effect | Percent Effect (10 mM as filed; unlikely as a test dose) |
| --- | --- | --- |
| COc1ccc2c(c1)C(=O)NC1(CC2)CCN(Cc2ccncc2)C1 (configuration not stated) | 11.06% | – |
| CCOc1cc(C)nc(N2CCN(C(=O)CN(C)C3CC3)CC2)n1 | 8.163% | – |
| COCCOCC(=O)Nc1ccc(C)cc1F | -13.64% | – |
| CC(=O)N1CCOC(c2cc(N3CC(O)C3)nc(C)n2)C1 (configuration not stated) | -19.49% | – |
| CN1CCn2nc(-c3nc4ccccc4n3C)cc2C1 | – | 21.76% and 43.98% |
| Cc1cnn(CC2CN(CC(=O)Nc3ccnn3C(C)C)CCO2)c1 (configuration not stated) | 2.692% | – |
| Cc1ccccc1-c1noc(CN2CC(n3cccn3)C2)n1 | -26.31% | – |
| CN1CCN(Cc2cn3c(n2)CN(C2CCOCC2)CC3)CC1.O=C(O)C(F)(F)F.O=C(O)C(F)(F)F.O=C(O)C(F)(F)F | 10.57% | – |
| CC(=O)N1CCC(CCc2ccnc(NC(=O)c3ccccn3)c2)CC1 | – | 74.38% and 72.77% and 65.08% |
| CCC(=O)NC1CCCN(C(=O)Nc2cc(-c3ccccc3)on2)C1 (configuration not stated) | – | 86.86% and 95.97% |
| CN1CCN(Cc2cn3c(n2)CN(Cc2ccc(F)cc2)CC3)CC1.O=C(O)C(F)(F)F.O=C(O)C(F)(F)F.O=C(O)C(F)(F)F | 11.14% | – |
| c1csc(-c2nc(CN3CCOC(Cn4cncn4)C3)co2)c1 (configuration not stated) | 15.52% | – |
| Cn1cc(CCNC(=O)CCc2ccc3c(c2)OCO3)cn1 | 0.08354% | – |
| O=C(NCC1CC1)[C@H]1C[C@H]2OCC[C@H]2N(Cc2ccoc2)C1 | -11.2% | – |
| O=C(Cn1cc(Cl)cn1)Nc1ccc2c(c1)OCO2 | – | -26.57% and -36.31% |
| CC(C)[C@H](NS(C)(=O)=O)C(=O)NCc1cc(-c2ccccc2)n[nH]1 | -6.181% | – |
| CC(C(=O)N1CCOCC1)n1nc(-c2cccs2)cc(N)c1=O (configuration not stated) | -6.596% | – |
| NC(=O)C1CN(C(=O)Nc2ccc(SC(F)(F)F)cc2)CCO1 (configuration not stated) | 26.37% | – |
| CCCc1cc(CNC(=O)C2CCOc3ccccc3C2)on1 (configuration not stated) | 10.71% | – |
| CC(NC(=O)NCCCc1n[nH]c(N)c1C#N)c1ccccc1F (configuration not stated) | 14.69% | – |
| O=C(C1CC1)N1CCc2nc(C3CCN(C(=O)C4CC4)C3)nc(O)c2C1 (configuration not stated) | 2.355% | – |
| C=Cn1ncc(CN2C[C@@H]3CCCN3C[C@H]2Cc2ccccc2)c1C | -1.399% | – |
